{"source": "PubChem BioAssay AID652067", "about": "(The Scripps Research Institute Molecular Screening Center, 2013)", "note": "The whole screen tested about 370,000 compounds, of which about 5,400 (1.5%) were called active. This is one part of a sample in which actives are shown more often than they occur.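 The calls were made as follows: active = activation above the mean of all tested compounds plus 3 SD (cut at about 5.5% in these data); inactive = the rest.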"}
{"test_system": "DAF-12 nuclear receptor (Haemonchus contortus)", "assay": "hcDAF-12 driven luciferase reporter activation – cell-based, luminescence, HEK293, lit1-tk-luc reporter, primary screen (AID 652067);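 also: 100% = response to 3 µM Δ7-dafachronic acid high control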", "conditions": "HEK293 hcDAF-12 lit1-tk-luc reporter, at 6.8 µM, stronger effect = higher value, 0% DMSO, 100% Δ7-dafachronic acid"}
{"compound": "CN(CC(=O)Nc1cccc(F)c1)C(=O)C1CC(=O)N(CCc2ccccc2)C1", "note": "(stereo not drawn)", "activation": "6.61% (active)"}
{"compound": "COC(=O)c1cc2c(c3c4cc(F)ccc4n(S(=O)(=O)c4ccccc4)c13)C(=O)N(Cc1ccccc1OC)C2", "activation": "0.96% (inactive)"}
{"compound": "O=C(CCn1ccc([N+](=O)[O-])n1)Nc1nccs1", "activation": "-1.81% (inactive)"}
{"compound": "Cn1c(=O)cc(SCC(=O)N2CCN(C(=O)c3ccco3)CC2)c2ccccc21", "activation": "-0.81% (inactive)"}
{"compound": "Nc1[nH]c(C(=O)c2ccc(Br)cc2)c(-c2ccc3c(c2)OCO3)c1C(=O)NCCc1c[nH]c2ccccc12", "activation": "0.26% (inactive)"}
{"compound": "CN1CCCCC(NC(=O)C(C)(C)C)C1=O", "note": "(stereo not drawn)", "activation": "-1.55% (inactive)"}
{"compound": "C#CCCN([C@H](C(=O)OC)C(C)C)S(=O)(=O)c1ccc(F)cc1Br", "activation": "-1.11% (inactive)"}
{"compound": "O=C1[C@@H](c2ccccc2)[C@@H](c2ccccc2)N1c1ccccc1", "activation": "-1.98% (inactive)"}
{"compound": "COc1ccc(/C(O)=C2/C(=O)C(=O)N(CC3CCCO3)C2c2ccc(OC)c(OC)c2)cc1", "note": "(stereo not drawn)", "activation": "-1.07% (inactive)"}
{"compound": "COC(=O)C12C=C3CC(c4ccccc4)=C3C(=O)N1Cc1[nH]c3ccccc3c1C2", "note": "(stereo not drawn)", "activation": "1.08% (inactive)"}
{"compound": "Brc1ccc2nc(N3CCCC3)sc2c1", "activation": "9.08% (active)"}
{"compound": "N#Cc1c(C(F)(F)F)cc(-c2ccc(Cl)cc2)nc1SCC(=O)O", "activation": "6.47% (active)"}
{"compound": "CC(C)CC(=O)NC(=S)NNC(=O)c1cccc([N+](=O)[O-])c1", "activation": "1.89% (inactive)"}
{"compound": "CCC(C)C(=O)Nc1cc([N+](=O)[O-])ccc1Cl", "note": "(stereo not drawn)", "activation": "1.23% (inactive)"}
{"compound": "CC(C)c1cc(C(=O)O)on1", "activation": "-0.85% (inactive)"}
{"compound": "CC(c1c[nH]c2ccccc12)c1c(-c2ccccc2)n(C)c2ccccc12", "note": "(stereo not drawn)", "activation": "3.35% (inactive)"}
{"compound": "CN1CCc2ccccc2C1Cc1ccccc1NC(=O)c1sc2ccccc2c1Cl", "note": "(stereo not drawn)", "activation": "6.57% (active)"}
{"compound": "Cc1cccc(C)c1NC(=O)COC(=O)c1c(C)nn(-c2ccccc2)c1C", "activation": "-1.2% (inactive)"}
{"compound": "COC(=O)[C@]12C[C@H](CC(=O)NCc3ccc(OC)c(OC)c3)C(=O)N(Cc3ccccc3)C1=C[C@H](C(C)C)O[C@@H]2C1CC1", "activation": "-0.82% (inactive)"}
{"compound": "CCOc1ccc2nc(C(=O)N3CCCC(C)C3)sc2c1", "note": "(stereo not drawn)", "activation": "7.97% (active)"}
{"compound": "C[C@H](CO)N1C[C@H](C)[C@@H](CN(C)C(=O)Nc2ccccc2F)OCc2cn(nn2)CCCC1=O", "activation": "-0.15% (inactive)"}
{"compound": "COc1ccc(-n2c(SCC(=O)NC3CCCC3)nnc2-c2ccncc2)cc1", "activation": "-2.34% (inactive)"}
{"compound": "CC(=O)NC(c1cccc(F)c1)c1nc(-c2cccc(F)c2)cs1", "note": "(stereo not drawn)", "activation": "-0.83% (inactive)"}
{"compound": "O=C(CSc1nnc(-c2cccc(Cl)c2)n1Cc1ccco1)Nc1ccc(OCc2ccccc2)cc1", "activation": "-3.78% (inactive)"}
{"compound": "O=C(NC1CCCCN(Cc2cccc(C(F)(F)F)c2)C1=O)c1ccccc1I", "note": "(stereo not drawn)", "activation": "-2.6% (inactive)"}
{"compound": "CN(C)CCNC(=O)c1[nH]nc2c1CCc1ccccc1-2", "activation": "6.06% (active)"}
{"compound": "O=C(Nc1ccc2ccccc2c1)Nc1ccc2snnc2c1", "activation": "-0.5% (inactive)"}
{"compound": "COC[C@@H]1CCCN1c1ccc2c(c1)O[C@H](C)CCN(C1CC1)S2(=O)=O", "activation": "-0.65% (inactive)"}
{"compound": "O=C(NCCCc1ccccc1)[C@H](Cc1ccccc1)NC1(C(=O)NCCc2c[nH]c3ccccc23)CCC1", "activation": "1.93% (inactive)"}
{"compound": "O=C(CSc1nnc(-c2ccccn2)n1-c1ccccc1)Nc1ccc2cn[nH]c2c1", "activation": "1.82% (inactive)"}
{"compound": "COc1ccc(C(=O)Nc2sc(C)c(C)c2CN2CCOCC2)cc1", "activation": "7.53% (active)"}
{"compound": "Cc1c(C=O)c2ccccc2n1CCOc1ccccc1", "activation": "-3.86% (inactive)"}
{"compound": "Cc1ccc(C(=O)Nc2ccc3c(c2)OCCO3)cc1S(=O)(=O)N1CCOCC1", "activation": "0.29% (inactive)"}
{"compound": "CCS(=O)(=O)N1Cc2ccccc2CC1C(=O)Nc1nc2ccc(F)cc2s1", "note": "(stereo not drawn)", "activation": "7.31% (active)"}
{"compound": "CCCc1nc2c3ccccc3ccn2c1Cc1ccccc1C(F)(F)F", "activation": "5.09% (inactive)"}
{"compound": "CCOC(=O)c1cn[nH]c1NC(=S)Nc1ccccc1", "activation": "7.58% (active)"}
{"compound": "Cc1ccc(SCCSc2ncccn2)cc1", "activation": "7.62% (active)"}
{"compound": "NC(=O)Nc1ccccc1C(=O)NCCc1ccccc1", "activation": "8.5% (active)"}
{"compound": "O=c1[nH]c(-c2ccccc2)cn1C1CCN(Cc2ccc(-c3nc4ccc(F)cc4nc3-c3ccccc3)cc2)CC1", "activation": "0.07% (inactive)"}
{"compound": "O=C(COC(=O)/C(=C/c1cccs1)c1cccs1)NCc1ccccc1Cl", "activation": "-2.32% (inactive)"}
{"compound": "Cc1ccc(N)cc1CN1CCN(c2ncc(Cc3ccccc3)cn2)CC1", "activation": "-1.34% (inactive)"}
{"compound": "C=CCN1C(=O)[C@@H](CC(=O)N2CCN(C(=O)c3ccco3)CC2)[C@]2(C(=O)OC)CCCCC=C12", "activation": "1.06% (inactive)"}
{"compound": "C[C@H]1[C@H](c2ccccc2)Oc2cc(Br)ccc2S(=O)(=O)N1Cc1cccc(F)c1", "activation": "-0.73% (inactive)"}
{"compound": "CCCCN(C)C(=O)c1ccc2c(c1)N(CC)C(=O)c1ccccc1S2(=O)=O", "activation": "6.63% (active)"}
{"compound": "COc1cccc2cc(C(=O)N(C)C)c(=O)oc12", "activation": "-0.74% (inactive)"}
{"compound": "C[C@H](NC(=O)c1ccccc1)C(=O)OCC(=O)c1c[nH]c2ccccc12", "activation": "4.62% (inactive)"}
{"compound": "O=C(CSc1nc2ccccc2n1Cc1ccccc1)NNC(=S)Nc1ccccc1", "activation": "-1.89% (inactive)"}
{"compound": "Cc1cccc2c1N(CCOc1ccccc1)C(=O)C2=O", "activation": "-2.22% (inactive)"}
{"compound": "CCCc1cc(C(=O)Nc2ccc(Cl)cn2)cs1", "activation": "7.31% (active)"}
{"compound": "COC(=O)c1cc(N2CCNCC2)nc2ccccc12", "activation": "0.41% (inactive)"}
{"compound": "O=C(NNC(=O)c1cc(S(=O)(=O)N2CCCCC2)ccc1Cl)c1ccccc1O", "activation": "1.49% (inactive)"}
{"compound": "COC(=O)C1(C)NC(c2ccccc2OC)C2C(=O)N(c3ccccc3)C(=O)C21", "note": "(stereo not drawn)", "activation": "-2.14% (inactive)"}
{"compound": "OC(c1ccccc1)(c1ccccc1)C1CCN(CCCOc2ccc(-c3ccsc3)cc2)CC1", "activation": "0.49% (inactive)"}
{"compound": "COc1cc(/C=C/C(=O)n2cnc3ccccc32)cc(OC)c1OC", "activation": "0.33% (inactive)"}
{"compound": "NC(N)=N/N=C/c1ccc(OCc2ccc(Cl)cc2Cl)cc1", "activation": "-1.35% (inactive)"}
{"compound": "COC(=O)C1=C(C)N(Cc2ccc(C(F)(F)F)cc2)C(=NCc2ccccc2)NC1c1ccccc1C(F)(F)F", "note": "(stereo not drawn)", "activation": "0.56% (inactive)"}
{"compound": "CCCCOCCCNC(=O)C[C@H]1C[C@@]2(C(=O)OC)C(=C[C@H](COCc3ccccc3)O[C@@H]2C)N(Cc2cccc3ccccc23)C1=O", "activation": "-1.88% (inactive)"}
{"compound": "O=C(Cc1ccc(Cl)cc1)NC(=S)Nc1ccccc1O", "activation": "-0.62% (inactive)"}
